Results taken from PubChem BioAssay (NCATS).
Results filed as inconclusive are left out. Values without a mark were called inactive. Activity calls are given as the source filed them. The call rests on the fitted dose curve; in most records, active means well fitted inhibition curve with a large enough effect; inconclusive means small, poorly fitted or top-dose-only effect; inactive means flat fitted curve, though single readings scatter.

target: Glutathione peroxidase 1 (Homo sapiens) (UniProt P07203); test: Primary qHTS Assay for Inhibitors of Recombinant Selenoprotein Glutathione Peroxidase 1 (GPX1) (AID 1845191); details: recombinant GPX1, GR-coupled NADPH fluorescence, 15 min; series mostly up to 48.8 µM; activity, negative = inhibition: at the top concentration; further: nearly all actives have a fitted effect of over 65% in size
In short: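 GR-coupled readout: NADPH consumption tracked by fluorescence, ex 340/em 450 nm, at t=0 and after 15 min at RT. Final mix 10 nM GPX1, 1 mM GSH, 0.5 mM CHP, 0.5 mM NADPH, 100 nM GR, 0.01% BSA, following 30 min enzyme–compound preincubation.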
On the % scale 0 is the no-effect control and ±100 the full control effect.

Sequence of Glutathione peroxidase 1 (Homo sapiens) (P07203 whole entry, looked up): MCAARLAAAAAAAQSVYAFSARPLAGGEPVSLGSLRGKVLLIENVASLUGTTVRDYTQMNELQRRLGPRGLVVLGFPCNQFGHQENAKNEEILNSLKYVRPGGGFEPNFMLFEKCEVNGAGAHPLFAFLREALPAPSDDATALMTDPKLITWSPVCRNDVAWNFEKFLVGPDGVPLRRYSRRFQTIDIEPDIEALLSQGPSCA

Row | SMILES | activity, negative = inhibition | outcome | Potency
1 | Cc1sc2c(c1C)C(c1ccc(Cl)cc1)=N[C@H](CC(=O)NCCCCNC(=O)COc1cccc3c1C(=O)N([C@H]1CCC(=O)NC1=O)C3=O)c1nnc(C)n1-2 | -32.6% | – | –
2 | CC1CCC(=O)CC(SCC(O)C(=O)O)CCC(=O)O1 (centres undefined) | – | inactive | –
3 | COc1ccc(C[C@H]2COC(=O)[C@@H]2Cc2ccc(O[C@@H]3O[C@H](CO)[C@@H](O)[C@H](O)[C@H]3O)c(OC)c2)cc1OC | -14.3% [at 27.7 µM] | – | –
4 | CCC(C)CNCC(=O)N1CCC2SC=CC2C1COc1cccc(C)c1 (centres undefined) | -1.04% | – | –
5 | C=C1CC2OC(=O)C(COC)C2C(OC(=O)/C(C)=C\C)CC2(C)OC1=CC2=O (centres undefined) | – | inactive [at 27.7 µM] | –
6 | CCC(C)(OC(C)=O)C(=O)O[C@H]1[C@H](OC(C)=O)[C@]2(CO)[C@H](O)[C@H](O)[C@]3(C)C(=CCC4[C@@]5(C)CC[C@H](O[C@@H]6O[C@H](C(=O)O)[C@@H](O)[C@H](O[C@@H]7OC[C@H](O)[C@H](O[C@@H]8OC[C@H](O)[C@H](O)[C@H]8O)[C@H]7O)[C@H]6O[C@@H]6O[C@H](CO)[C@@H](O)[C@H](O)[C@H]6O)C(C)(C)C5CC[C@]43C)[C@@H]2CC1(C)C (some centres undefined) | -12.6% [at 9.52 µM] | – | –
7 | NC(=O)c1nc(Nc2ccccc2)sc1NC(=O)C1CCCCC1 | – | inactive | –
8 | CC1=CC2/C=C(\C)CCC(O)C/C=C/C(=O)OC23C(=O)NC(CC(C)C)C3C1C (centres undefined) | -18.2% [at 27.7 µM] | – | –
9 | CC(=O)N1CCN(CCOc2ccc(C3CCN(C4=Nn5c(nnc5C(F)(F)F)CC4)CC3)cc2)CC1 | – | inactive | –
10 | Cc1ccc(C(C)C)c(O[C@@H]2O[C@H](CO)[C@@H](O)[C@H](O)[C@H]2O)c1 | -17.1% [at 27.7 µM] | – | –
11 | Cc1ccc(F)cc1S(=O)(=O)N[C@@H]1CCN(Cc2ccc(OC(C)C)cc2)C1 | -13.9% | – | –
12 | O=c1[nH]c2ccccc2n1CCN1CCN(c2cccc(C(F)(F)F)c2)CC1 | – | – | inactive
13 | CC(C)n1nc(C#Cc2ccccc2)c2c(N)ncnc21 | – | inactive | –
14 | CC(CCC1(O)OC2CC3C4CC=C5CC(O[C@@H]6O[C@H](CO)[C@@H](O[C@@H]7O[C@@H](C)[C@H](O)[C@@H](O)[C@H]7O)[C@H](O)[C@H]6O[C@@H]6O[C@@H](C)[C@H](O)[C@@H](O)[C@H]6O)CCC5(C)C4CCC3(C)C2C1C)CO[C@@H]1O[C@H](CO)[C@@H](O)[C@H](O)[C@H]1O (some centres undefined) | -11% [at 15.3 µM] | – | –
15 | O=C(Nc1cccnn1)N1CCN(c2nccc(-c3ccc(F)c(F)c3)n2)CC1 | 3.22% [at 98.3 µM] | – | –
16 | C[C@H](Nc1cc2c(-c3ccc4c(c3)OCO4)noc2cn1)c1ccccc1 | – | inactive | –
17 | C=C1CCCC2(C)CCC(C(C)(C)OC3OC(C)C(O)C(O)C3OC(=O)/C(C)=C\C)CC12 (centres undefined) | -19.3% [at 27.7 µM] | – | –
18 | CC(C)c1cc(-c2ccc(F)c3ccccc23)nc(N)n1 | -17.8% | – | –
19 | C=C1C(=O)OC2C1CCC1(C)C(O)CCC(=C)C21 (centres undefined) | – | inactive | –
20 | C/C=C(/C)C(=O)OC1C=C2C3C(C)C(C)C(OC(=O)C(C)C(C)O)CC3(C)CCC2(C)C2(C)CC(OC(C)=O)C3C(C)(C)C(O)C(=O)CC3(C)C12 (centres undefined) | -19.4% [at 15.3 µM] | – | –

Row | SMILES | activity, negative = inhibition | outcome | Potency
21 | C=C1C(=O)O[C@@H]2C(OC(=O)/C(C)=C\C)/C(C)=C\C(=O)/C=C(\C)C[C@H](O)[C@@H]12 (some centres undefined) | -13.8% [at 27.7 µM] | – | –
22 | OC(CC1c2ccccc2-c2cncn21)C1CCCCC1 (centres undefined) | -19.2% | – | –
23 | CCC(C)C(=O)O[C@H]1[C@H](O)[C@@]2(COC(C)=O)C(CC1(C)C)C1=CCC3[C@@]4(C)CC[C@H](O[C@@H]5O[C@H](C(=O)O)[C@@H](O)[C@H](O)[C@H]5O)[C@@](C)(CO)C4CC[C@@]3(C)[C@]1(C)C[C@@H]2O (some centres undefined) | – | inactive [at 15.3 µM] | –
24 | Nc1ncnc2c1c(-c1ccc(Cl)cc1)nn2-c1cccc(-c2cnnn2Cc2cccc(-c3ccccc3)c2)c1 | -2.67% | – | –
25 | CCC[C@H](N[C@H]1CCc2cc(F)cc(F)c2C1)C(=O)Nc1cn(C(C)(C)CNCC(C)(C)C)cn1 | – | – | inactive
26 | CC(C)(C)C1CCN(C(=O)n2ncc(C(O)(c3ccccc3)c3ccccc3)n2)CC1 | -19% | – | –
27 | C/C=C/C=C/C=C/C(=O)O[C@@H]1C=C2COC(=O)[C@]2(O)[C@@]2(C)CCCC(C)(C)[C@H]12 | – | inactive [at 27.7 µM] | –
28 | C=CCc1ccc(OC(C)Cc2ccc(OC)c(OC)c2)c(OC)c1 (centres undefined) | -17.4% [at 27.7 µM] | – | –
29 | C=C(COC(=O)C(O)C(O)CN)C12OC1C1(C)C(=CC2=O)C(O)C(O)CC1C (centres undefined) | -9.35% [at 27.7 µM] | – | –
30 | COC1CC(O[C@H]2CC[C@]3(C)C4CC[C@@]5(C)C(=O)[C@]4(CC[C@@H]3C2)CC[C@@H]5C2=CC(=O)OC2)OC(C)C1OC1OC(COC2OC(CO)C(O)C(O)C2O)C(O)C(O)C1O (some centres undefined) | – | inactive [at 15.3 µM] | –
31 | COC1CC(=O)C23C(=O)NC(Cc4c[nH]c5ccccc45)C2C(C)C2(C)OC2C3/C=C/CC(C)CC1O (centres undefined) | -15.6% [at 27.7 µM] | – | –
32 | Cc1ccc(C)c(NC(=O)[C@@H]2CCCN2S(=O)(=O)c2cccc3cccnc23)c1 | -5.47% | – | –
33 | Fc1ccc(-c2nc(-c3ccccc3F)[nH]c2-c2ccncc2)cc1 | -13.3% | – | –
34 | CC(C)(Cc1ccccc1)NCC(O)c1ccc(O)c(NS(C)(=O)=O)c1 (centres undefined) | -2.32% | – | –
35 | COc1cc(NC(=O)c2cc(C3CC3)on2)c(OC)cc1Cl | 3.5% | – | –
36 | C=C(C)C(=O)O[C@H]1[C@H]2C(=C)C(=O)O[C@@H]2/C=C(\CO)CC/C=C(/C=O)[C@@H]1O | -11.6% [at 27.7 µM] | – | –
37 | CC(C)n1c(=O)c(C(=O)NC2CC3CCC(C2)N3C[C@@H](O)CN(C)S(C)(=O)=O)cc2ccccc21 (some centres undefined) | -4.59% | – | –
38 | O=C(Nc1ccc(CN2CCOCC2)cc1)c1ccc(-c2cccc(Cl)c2)o1 | -14.9% | – | –
39 | Cc1ccc(OC[C@H](O)[C@H](C)NC(C)C)c2c1CCC2 | 3.58% | – | –
